According to PubChem BioAssay (NCATS):
Several values for one entry are separate records, joined by “and”; a condition that tells them apart may be missing. Equal values may be shown once. Inconclusive results are not listed. Entries that show only a call come without a potency. Activity calls are given as the source filed them. Unless noted, the call rests on the fitted dose curve.

What was measured:
[1] = MultiTox-Fluor Cytotoxicity Assay - LYMP1-001 - Live Cells (AID 947; active means well fitted curve in the direction sought with a large enough effect; an effect the other way counts as inactive or inconclusive)
[2] = MultiTox-Fluor Cytotoxicity Assay - LYMP1-002 - Dead Cells (AID 960; active means well fitted curve in the direction sought with a large enough effect; an effect the other way counts as inactive or inconclusive; further: nearly all actives have a fitted effect of over 60% in size)
Procedure, shortened: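 Human lymphoblastoid LYMP1-002 cells, 2500/well, treated 16 h at 37 C; dead-cell protease cleavage of bis-AAF-R110 read by fluorescence (485/520); normalized to DMSO and 15 uM tetraoctylammonium bromide; AC50 from Hill fit.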

[3] = Cell Viability - LYMP2-004 (AID 966; active means well fitted curve in the direction sought with a large enough effect; an effect the other way counts as inactive or inconclusive; further: nearly all actives have a fitted effect of over 65% in size)
Procedure, shortened: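 Lymphoblastoid LYMP2-004 cells, 2500 per well, were preincubated for 5 hr and then treated with compound for 24 h at 37 C in complete medium. Viability was read as cellular ATP by CellTiter-Glo luminescence, and AC50 values were taken from Hill fits to concentration-response data.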

[4] = Cell Viability - LYMP2-009 (AID 968; active means well fitted curve in the direction sought with a large enough effect; an effect the other way counts as inactive or inconclusive; further: series mostly up to about 92 µM; nearly all actives have a fitted effect of over 55% in size)
[5] = target: Estrogen receptor (Homo sapiens) (UniProt P03372); assay: qHTS assay for small molecule antagonists of estrogen receptor alpha signaling (AID 588513; active means well fitted curve in the direction sought with a large enough effect in the signal ratio, with a control signal flat, not every such curve was filed as active; the % refers to the signal ratio)
Procedure, shortened: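 Beta-lactamase reporter, antagonist mode, HEK 293 GripTite cells; 0.5nM E2 stimulus, 18 h, 37 C; CCF4 dye 2 h RT; fluorescence. IC50 and efficacy from Hill fits, normalized to E2 and DMSO.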

[6] = target: Estrogen receptor (Homo sapiens) (UniProt P03372); assay: qHTS assay for small molecule agonists of estrogen receptor alpha signaling (AID 588514); further: nearly all actives have a fitted effect of over 70% in size
Procedure, shortened: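 ER-alpha-UAS-bla GripTite HEK293 cells, 5000/well in 2% charcoal/dextran-stripped FBS medium, treated with compound titrations 18 h at 37 C. CCF4 beta-lactamase read by fluorescence after 2 h RT; normalised to 20 nM 17-beta-estradiol (100%) and DMSO (0%), Hill fit for EC50 and efficacy.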

[7] = target: Bile acid receptor (Homo sapiens) (UniProt Q96RI1); assay: qHTS assay for small molecule agonists of farnesoid X receptor signaling (AID 588527); settings: HEK293T FXR-UAS-bla, beta-lactamase ratio, 16 h; stronger effect = higher value; further: series mostly up to about 77 µM
Procedure, shortened: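 Read-out: beta-lactamase reporter fluorescence with CCF4 substrate in GeneBLAzer FXR-UAS-bla HEK293T cells, after 16 h compound exposure at 37 C. Response scaled between DMSO basal (0%) and chenodeoxycholic acid at 100 uM (100%).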

[8] = target: Glucocorticoid receptor (Homo sapiens) (UniProt P04150); assay: qHTS assay for small molecule agonists of glucocorticoid receptor signaling (AID 588532; active means well fitted curve in the direction sought with a large enough effect in the signal ratio, with a control signal flat; the % refers to the signal ratio); settings: HeLa MMTV-bla, beta-lactamase ratio, agonist, 18 h; stronger effect = higher value; percent of dexamethasone control, DMSO zero
Procedure, shortened: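 Using MMTV-bla HeLa cells in medium with 1% stripped FBS and 25 mM HEPES, compounds were titrated and incubated overnight-length (18 h). Beta-lactamase cleavage of CCF4 was quantified by dual-emission fluorescence.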

[9] = target: Glucocorticoid receptor (Homo sapiens) (UniProt P04150); assay: qHTS assay for small molecule antagonists of glucocorticoid receptor signaling (AID 588533; active means well fitted inhibition curve with a large enough effect in the signal ratio, with a control signal flat, not every such curve was filed as active; the % refers to the signal ratio;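 further: cells stimulated with 2 nM dexamethasone as agonist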)
Procedure, shortened: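 Antagonist-mode qHTS: compound titrations added to GRE-bla HeLa cells, then dexamethasone 2 nM final; 18 h, 37 C. CCF4 FRET fluorescence normalized to dexamethasone and DMSO; IC50 from Hill fit.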

[10] = qHTS assay for small molecule antagonists of peroxisome proliferator-activated receptor delta signaling (AID 588535; active means well fitted inhibition curve with a large enough effect in the signal ratio, with a control signal flat, not every such curve was filed as active; the % refers to the signal ratio;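 on max response: cells co-treated with a PPAR-delta agonist as stimulator during compound exposure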); settings: HEK293T PPARd-UAS-bla, beta-lactamase FRET ratio, 18 h; 460 nm channel
Procedure, shortened: (§1)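 HEK293T PPAR-delta-UAS-bla cells, 4000/well, 2% charcoal/dextran FBS; 5 h 37 C; cpd titration; 18 h 37 C; CCF4 2 h RT; FI 460/530 nm; Hill fit → IC50, efficacy.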

[11] = target: Peroxisome proliferator-activated receptor delta (Homo sapiens) (UniProt Q03181); assay: as above
Procedure, shortened: as §1

[12] = target: Peroxisome proliferator-activated receptor gamma (Homo sapiens) (UniProt P37231); assay: qHTS assay for small molecule agonists of peroxisome proliferator-activated receptor gamma signaling (AID 588536; active means well fitted curve in the direction sought with a large enough effect in the signal ratio, with a control signal flat, not every such curve was filed as active; the % refers to the signal ratio)
Procedure, shortened: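 Test agents, titrated, stimulated HEK293 UAS-bla cells overnight (16 h, 37 C). Substrate CCF4 was then added for two hours at room temperature before fluorescence reading.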

[13] = qHTS assay for small molecule activators of the p53 signaling pathway (AID 651743; active means well fitted activation curve with a large enough effect in the signal ratio, not every such curve was filed as active; the % refers to the signal ratio; further: series mostly up to about 92 µM); settings: HCT-116 p53RE-bla, beta-lactamase FRET ratio, 16 h; activation: stronger effect = higher value
Procedure, shortened: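 Read-out is fluorescence intensity from the LiveBLAzer B/G FRET substrate, added for 2 hours at room temperature after HCT-116 p53RE-bla cells had been incubated with compounds for 16 hours at 37 C.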

[14] = qHTS assay for small molecule disruptors of the mitochondrial membrane potential - 1 hr assay (AID 651754); further: nearly all actives have a fitted effect of over 35% in size
Procedure, shortened: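 HepG2 cells, attached overnight, were exposed to compound for 1 hr at 37C, then stained 30 min with a potentiometric dye. Ratio of red aggregate (590nm) to green monomer (535nm) fluorescence reports membrane potential; collapse shifts signal toward green.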

[15] = target: Nuclear receptor ROR-gamma (Homo sapiens) (UniProt P51449); assay: qHTS assay for small molecule antagonists of the retinoid-related orphan receptor gamma (ROR-gamma) signaling pathway (AID 651802; active means well fitted curve in the direction sought with a large enough effect; an effect the other way counts as inactive or inconclusive;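 further: luciferase reporter luminescence driven by ROR response element; series mostly up to about 92 µM; nearly all actives have a fitted effect of over 60% in size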)
Procedure, shortened: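 CHO cells with TET-inducible ROR-gamma and RORE-luciferase reporter, dosed then doxycycline-induced. After 16 h at 37C, One-Glo luminescence read; decreased signal indicates antagonism.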

[16] = qHTS assay for small molecule antagonists of the retinoid-related orphan receptor gamma (ROR-gamma) signaling pathway - cell viability counter screen (AID 720652; active means well fitted curve in the direction sought with a large enough effect in the repeat runs; an effect the other way counts as inactive or inconclusive;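 further: series mostly up to about 92 µM; compound exposure lasted 16 hr before ATP read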)
Procedure, shortened: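 CHO cells carrying TET-inducible ROR and RORE-luciferase reporter, plated 5 hr, then dosed with compound plus doxycycline. After 16 hr at 37 C, viability read as intracellular ATP by CellTiter-Glo luminescence.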

[17] = target: Nuclear receptor subfamily 1 group I member 2 (Rattus norvegicus) (UniProt Q9R1A7); assay: qHTS assay for small molecule activators of the rat pregnane X receptor (rPXR) signaling pathway (AID 651751; call rule not given here); settings: rPXR reporter cells, luciferase (One-Glo), 24 h
[18] = qHTS assay for small molecule activators of the human pregnane X receptor (PXR) signaling pathway (AID 720659; call rule not given here)
[19] = target: Vitamin D3 receptor (Homo sapiens) (UniProt P11473); assay: qHTS assay for small molecule antagonists of vitamin D receptor signaling (AID 588541);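 further: receptor activated by calcitriol during compound treatment; series mostly up to about 77 µM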
Procedure, shortened: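 Antagonist-mode beta-lactamase reporter assay: HEK293T VDR-UAS-bla cells were exposed to titrated compound alongside 1-alpha,25-dihydroxyvitamin D3 at 3 nM final for 16 h. Values were normalized to the 50 nM agonist control and DMSO basal, with IC50 and efficacy from Hill equation fits.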

[20] = target: Vitamin D3 receptor (Homo sapiens) (UniProt P11473); assay: qHTS assay for small molecule agonists of vitamin D receptor signaling (AID 588543)
Procedure, shortened: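 β-lactamase reporter, VDR-UAS-bla HEK293T, agonist mode. Cells plated 5 h at 37 °C, compound titration 16 h at 37 °C, CCF4 dye 2 h RT, ratio 460/530 nm. Hill fit → EC50, efficacy vs 50 nM 1α,25-(OH)2D3.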

Sequence of Glucocorticoid receptor (Homo sapiens) (P04150 whole entry, looked up): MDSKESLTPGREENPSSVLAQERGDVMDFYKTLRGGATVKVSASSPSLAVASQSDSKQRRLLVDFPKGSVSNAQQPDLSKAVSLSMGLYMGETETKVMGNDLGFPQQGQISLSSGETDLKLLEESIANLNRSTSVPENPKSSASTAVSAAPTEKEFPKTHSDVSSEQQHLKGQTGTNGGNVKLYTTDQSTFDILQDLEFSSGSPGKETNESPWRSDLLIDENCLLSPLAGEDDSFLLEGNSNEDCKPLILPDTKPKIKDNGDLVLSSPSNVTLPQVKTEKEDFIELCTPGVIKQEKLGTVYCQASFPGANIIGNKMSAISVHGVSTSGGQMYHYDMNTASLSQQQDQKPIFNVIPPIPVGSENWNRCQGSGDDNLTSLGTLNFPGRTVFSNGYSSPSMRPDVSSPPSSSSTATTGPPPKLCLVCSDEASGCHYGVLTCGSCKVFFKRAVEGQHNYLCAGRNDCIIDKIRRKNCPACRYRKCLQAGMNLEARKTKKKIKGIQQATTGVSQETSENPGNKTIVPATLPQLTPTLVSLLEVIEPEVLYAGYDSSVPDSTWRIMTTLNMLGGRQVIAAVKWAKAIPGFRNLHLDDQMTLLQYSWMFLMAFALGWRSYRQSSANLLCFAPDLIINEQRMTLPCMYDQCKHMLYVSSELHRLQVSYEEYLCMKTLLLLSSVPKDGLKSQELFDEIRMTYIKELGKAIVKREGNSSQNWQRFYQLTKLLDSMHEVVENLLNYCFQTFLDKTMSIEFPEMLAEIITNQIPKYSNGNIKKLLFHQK
Sequence of Peroxisome proliferator-activated receptor gamma (Homo sapiens) (P37231 whole entry, looked up): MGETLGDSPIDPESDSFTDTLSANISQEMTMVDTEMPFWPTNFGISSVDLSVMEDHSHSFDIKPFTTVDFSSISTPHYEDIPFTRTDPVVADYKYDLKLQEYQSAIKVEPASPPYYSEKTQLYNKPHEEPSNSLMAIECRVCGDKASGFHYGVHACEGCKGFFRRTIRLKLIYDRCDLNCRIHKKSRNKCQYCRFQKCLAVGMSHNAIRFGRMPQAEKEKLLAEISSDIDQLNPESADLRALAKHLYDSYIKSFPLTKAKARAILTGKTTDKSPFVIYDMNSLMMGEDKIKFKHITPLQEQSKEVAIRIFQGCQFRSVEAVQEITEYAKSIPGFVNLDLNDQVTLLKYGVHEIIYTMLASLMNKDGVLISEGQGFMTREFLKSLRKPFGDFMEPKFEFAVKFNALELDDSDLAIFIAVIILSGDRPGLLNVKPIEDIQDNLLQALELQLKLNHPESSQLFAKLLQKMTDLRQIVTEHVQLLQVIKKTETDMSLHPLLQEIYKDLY
Sequence of Estrogen receptor (Homo sapiens) (P03372 whole entry, looked up): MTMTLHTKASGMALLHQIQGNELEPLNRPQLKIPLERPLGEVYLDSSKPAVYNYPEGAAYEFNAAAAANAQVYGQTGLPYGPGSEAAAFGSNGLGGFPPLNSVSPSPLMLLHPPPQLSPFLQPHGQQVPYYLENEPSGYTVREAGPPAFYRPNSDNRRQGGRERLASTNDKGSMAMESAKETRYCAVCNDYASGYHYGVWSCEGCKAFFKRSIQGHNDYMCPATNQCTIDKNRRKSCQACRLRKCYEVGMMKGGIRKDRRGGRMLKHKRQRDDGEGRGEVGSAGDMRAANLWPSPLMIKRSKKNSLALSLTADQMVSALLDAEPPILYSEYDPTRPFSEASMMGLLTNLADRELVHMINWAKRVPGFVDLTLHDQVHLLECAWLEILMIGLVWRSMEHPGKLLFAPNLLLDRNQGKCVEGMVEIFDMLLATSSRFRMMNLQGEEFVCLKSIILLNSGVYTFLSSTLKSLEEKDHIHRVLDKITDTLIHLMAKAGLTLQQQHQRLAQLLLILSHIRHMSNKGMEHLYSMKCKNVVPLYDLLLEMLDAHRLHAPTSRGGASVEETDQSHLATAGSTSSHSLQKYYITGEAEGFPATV
Sequence of Vitamin D3 receptor (Homo sapiens) (P11473 whole entry, looked up): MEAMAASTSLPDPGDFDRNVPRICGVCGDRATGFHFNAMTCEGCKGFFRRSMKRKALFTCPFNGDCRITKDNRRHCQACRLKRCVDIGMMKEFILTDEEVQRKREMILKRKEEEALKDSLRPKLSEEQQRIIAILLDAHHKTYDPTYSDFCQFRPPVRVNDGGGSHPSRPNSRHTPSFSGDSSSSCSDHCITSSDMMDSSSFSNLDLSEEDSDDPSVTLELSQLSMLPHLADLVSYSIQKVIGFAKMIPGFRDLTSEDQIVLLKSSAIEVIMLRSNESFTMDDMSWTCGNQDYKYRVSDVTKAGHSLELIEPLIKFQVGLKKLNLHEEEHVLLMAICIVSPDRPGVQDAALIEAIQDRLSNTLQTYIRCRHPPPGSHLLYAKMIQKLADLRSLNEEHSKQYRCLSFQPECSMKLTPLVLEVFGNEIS
Sequence of Bile acid receptor (Homo sapiens) (Q96RI1 whole entry, looked up): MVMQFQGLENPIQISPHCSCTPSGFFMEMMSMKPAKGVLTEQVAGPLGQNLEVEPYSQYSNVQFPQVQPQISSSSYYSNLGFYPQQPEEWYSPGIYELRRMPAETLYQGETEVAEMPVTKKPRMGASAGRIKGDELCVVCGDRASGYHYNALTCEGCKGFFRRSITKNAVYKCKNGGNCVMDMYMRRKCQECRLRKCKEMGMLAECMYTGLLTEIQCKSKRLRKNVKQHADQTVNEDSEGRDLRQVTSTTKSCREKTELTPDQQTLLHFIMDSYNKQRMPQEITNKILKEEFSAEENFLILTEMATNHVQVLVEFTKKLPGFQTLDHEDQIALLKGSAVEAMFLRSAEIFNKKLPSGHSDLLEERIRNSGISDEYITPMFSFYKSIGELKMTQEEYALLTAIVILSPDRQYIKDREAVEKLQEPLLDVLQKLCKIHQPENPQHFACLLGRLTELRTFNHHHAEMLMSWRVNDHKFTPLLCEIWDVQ
Sequence of Nuclear receptor subfamily 1 group I member 2 (Rattus norvegicus) (Q9R1A7 whole entry, looked up): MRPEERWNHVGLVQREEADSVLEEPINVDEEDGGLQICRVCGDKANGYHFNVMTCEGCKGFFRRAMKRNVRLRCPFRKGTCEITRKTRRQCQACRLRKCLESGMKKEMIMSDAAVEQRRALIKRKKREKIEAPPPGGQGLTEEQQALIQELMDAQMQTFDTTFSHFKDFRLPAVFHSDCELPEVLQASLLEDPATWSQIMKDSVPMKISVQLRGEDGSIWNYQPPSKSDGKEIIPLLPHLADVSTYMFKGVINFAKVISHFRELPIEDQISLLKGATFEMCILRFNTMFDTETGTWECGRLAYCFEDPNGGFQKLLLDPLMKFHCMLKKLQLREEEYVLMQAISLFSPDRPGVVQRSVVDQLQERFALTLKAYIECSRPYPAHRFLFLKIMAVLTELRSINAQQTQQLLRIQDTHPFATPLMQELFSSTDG
Sequence of Peroxisome proliferator-activated receptor delta (Homo sapiens) (Q03181 whole entry, looked up): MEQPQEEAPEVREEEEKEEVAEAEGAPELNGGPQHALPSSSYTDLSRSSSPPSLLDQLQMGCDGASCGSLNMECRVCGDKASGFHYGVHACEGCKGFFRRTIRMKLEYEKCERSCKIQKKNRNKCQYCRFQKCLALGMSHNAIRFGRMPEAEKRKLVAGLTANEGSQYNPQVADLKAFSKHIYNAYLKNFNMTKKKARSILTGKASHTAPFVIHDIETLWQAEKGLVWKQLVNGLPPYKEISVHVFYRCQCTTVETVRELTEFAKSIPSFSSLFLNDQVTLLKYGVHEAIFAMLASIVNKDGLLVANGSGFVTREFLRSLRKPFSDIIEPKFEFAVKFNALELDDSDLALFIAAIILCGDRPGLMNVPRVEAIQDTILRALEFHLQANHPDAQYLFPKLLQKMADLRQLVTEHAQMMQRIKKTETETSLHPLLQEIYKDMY
Sequence of Nuclear receptor ROR-gamma (Homo sapiens) (P51449 whole entry, looked up): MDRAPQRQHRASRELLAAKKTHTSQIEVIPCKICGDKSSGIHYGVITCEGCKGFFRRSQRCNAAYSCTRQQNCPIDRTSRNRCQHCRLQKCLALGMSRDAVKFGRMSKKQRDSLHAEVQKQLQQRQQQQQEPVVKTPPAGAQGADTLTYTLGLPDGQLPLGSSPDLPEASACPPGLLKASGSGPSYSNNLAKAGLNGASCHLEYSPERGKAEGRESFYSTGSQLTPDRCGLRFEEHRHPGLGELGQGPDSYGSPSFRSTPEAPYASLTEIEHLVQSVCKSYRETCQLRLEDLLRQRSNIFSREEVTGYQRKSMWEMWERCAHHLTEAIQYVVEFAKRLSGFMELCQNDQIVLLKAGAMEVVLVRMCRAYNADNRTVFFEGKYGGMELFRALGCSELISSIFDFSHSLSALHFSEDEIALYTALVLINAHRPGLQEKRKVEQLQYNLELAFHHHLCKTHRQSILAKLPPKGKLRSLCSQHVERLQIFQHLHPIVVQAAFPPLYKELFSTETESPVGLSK

Compound	Potency [1]	Potency [2]	Potency [3]	Potency [4]	Potency [5]	Potency [6]	activation [7]	activation [8]	Potency [9]	max response [10]	Potency [11]	outcome [12]	activation [13]	Potency [14]	Potency [15]	Potency [16]	max response [17]	outcome [18]	outcome [19]	outcome [20]
CC(C)(C)OOC(C)(C)C	inactive	inactive	inactive	inactive	inactive	inactive	-0.0913% (inactive)	-1.7% (inactive)	inactive	29.5%	inactive	inactive	-4.97% (inactive)	inactive	inactive	inactive	2.42% (inactive)	inactive		
C=C(Cl)Cl	inactive	inactive	inactive	inactive	inactive	inactive		-1.7% (inactive)		-8.55%	inactive	inactive	-1.18% (inactive)	inactive	inactive	inactive	-3.03% (inactive)	inactive		
C=CCOC(C)=O	inactive	inactive	inactive	inactive	inactive	inactive	-1.61% (inactive)	10.3% (inactive)	inactive			inactive	-2.44% (inactive)	inactive	inactive	inactive	-1.67% (inactive)	inactive	inactive	inactive
CC(O)CCl (configuration not stated)	inactive	inactive	inactive	inactive	inactive	inactive	-2.4% (inactive) and 3.49% (inactive)	-3.59% (inactive) and -2.54% (inactive)	inactive	-27.3% and -9.22%	inactive	inactive		inactive	inactive	inactive	4.48% (inactive) and -2.85% (inactive)	inactive	inactive	inactive
O=C(Cl)C(Cl)(Cl)Cl	inactive	inactive	inactive	inactive	inactive	inactive	-1.96% (inactive)	-1.29% (inactive)	inactive	6.34%	inactive	inactive	-0.85% (inactive)	inactive	inactive	inactive	-0.469% (inactive)	inactive	inactive	inactive
CCOP(=S)(OCC)SCSC(C)(C)C	inactive	inactive	inactive	inactive	inactive	inactive				18.1% and -40.8%	inactive	inactive	3.78% (inactive) and -1.22% (inactive)	inactive		inactive	3.05% (inactive) and 5.9% (inactive)		inactive	inactive
C=CC(=O)OCC	inactive	inactive	inactive	inactive	inactive	inactive	-1.2% (inactive)	2.08% (inactive)	inactive	26.1%	inactive	inactive		inactive	inactive	inactive	-4.65% (inactive)	inactive		
C=CC(N)=O	inactive	inactive	inactive	inactive	inactive			-1.03% (inactive) and 0.342% (inactive)	inactive	43.8% and 22.1%	inactive		-1.86% (inactive) and -1.05% (inactive) and 3.38% (inactive)	inactive	inactive	inactive	2.43% (inactive) and 2.67% (inactive) and -1.89% (inactive)	inactive	inactive	inactive
OCC1CO1 (configuration not stated)	inactive	inactive	inactive	inactive	inactive	inactive	-2.37% (inactive) and -0.462% (inactive)	-12% (inactive)	inactive	-3.17% and 28.4%	inactive	inactive	-2.94% (inactive) and 1.37% (inactive)	inactive	inactive		-4.01% (inactive) and -4.87% (inactive)	inactive	inactive	inactive
Cc1ccc2ccccc2c1	inactive	inactive	inactive	inactive	inactive	inactive	-0.561% (inactive)			14.3%	inactive	inactive	-0.481% (inactive)	inactive	inactive	inactive	6.07% (inactive)	inactive	inactive	inactive
